This is part of a sample that, as a whole, favours compounds with a hit. Of some 79,000 tested, about 15% had one in any assay. Cut-off read from the data, not from the text of the source: active = growth inhibition above about 70%; inactive = the rest.
Columns and labels:
[1] = NCI Yeast Anticancer Drug Screen. Data for the rad50 strain (AID 155);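 note: 0% = growth of vehicle-only cultures of the same strain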; conditions: S. cerevisiae rad50 strain growth inhibition; at 50.0 µM; stronger effect = higher value
Procedure, shortened: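 Cells are treated with compound, grown, and their growth is then scored against vehicle-only cultures of the same repair-deficient yeast strain.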

[2] = NCI Yeast Anticancer Drug Screen. Data for the mec2-1 strain (AID 157); conditions: S. cerevisiae mec2-1 strain, at 50.0 µM, stronger effect = higher value
Procedure, shortened: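 mec2-1 yeast strain, carrying an alteration in DNA damage repair or cell cycle control, was exposed to compounds; growth inhibition was measured relative to vehicle-treated controls.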

[3] = NCI Yeast Anticancer Drug Screen. Data for the sgs1 mgt1 strain (AID 161);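 note: 0% = growth of cultures given vehicle only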; conditions: S. cerevisiae sgs1 mgt1 strain, at 50.0 µM, stronger effect = higher value
Procedure, shortened: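 Percent growth inhibition was derived by comparing compound-exposed mutant yeast with vehicle-exposed cultures. The strain carries alterations in DNA damage repair.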

[4] = NCI Yeast Anticancer Drug Screen. Data for the cln2 rad14 strain (AID 165);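 note: 0% = growth equal to vehicle treated cultures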; conditions: S. cerevisiae cln2 rad14 strain, at 50.0 µM, stronger effect = higher value
Procedure, shortened: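 Yeast carrying cln2 and rad14 alterations (cell cycle control and DNA damage repair) were exposed to compounds. Growth inhibition was measured against vehicle-treated controls.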

[5] = NCI Yeast Anticancer Drug Screen. Data for the bub3 strain (AID 167); conditions: S. cerevisiae bub3 mutant strain, at 50.0 µM, stronger effect = higher value
Procedure, shortened: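 Part of a panel of yeast mutants defective in DNA damage repair or cell cycle regulation. Each strain is grown with compound, and inhibition is calculated relative to solvent-treated cultures.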

[6] = NCI Yeast Anticancer Drug Screen. Data for the mlh1 rad18 strain (AID 175); conditions: S. cerevisiae mlh1 rad18 strain growth inhibition; at 50.0 µM; stronger effect = higher value
Procedure, shortened: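 Growth inhibition of the yeast strain was measured after compound exposure and expressed relative to vehicle-treated controls. The strain carries defined defects in DNA damage repair.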

Measured: growth inhibition

CC1(CO)OC(n2cnc3c(N)ncnc32)C(O)C1O (stereo unspecified)
inactive: [1] -25.8% | [2] -30.8% | [3] -52.6% | [4] -8.25% | [5] -14.7% | [6] -29.2%

CC(=O)NC(C)c1ccc2ccccc2c1 (stereo unspecified)
inactive: [1] -5.4% | [2] 14.8% | [3] 1.8% | [4] 7.55% | [5] -8.5% | [6] 11.4%

Cc1ncc([N+](=O)[O-])n1Cc1nncs1
inactive: [1] -9.35% | [2] -11.4% | [3] -7.95% | [4] -31.9% | [5] -19.3% | [6] -14.2%

O=C(NNC(=O)c1ccc(Cl)c(Cl)c1)c1ccc(Cl)c(Cl)c1
inactive: [1] -37.9% | [2] -56.5% | [3] -25.1% | [4] 6.15% | [5] -16.4% | [6] -33.1%

Cc1ccc(C(C)C)cc1OC(=O)NC1CCCCC1
inactive: [1] -4% | [2] 9.3% | [3] 9.9% | [4] -13.2% | [5] -23.4% | [6] -0.6%

COc1cc2cc(-c3ccc(Cl)c(Cl)c3)[n+](C)cc2cc1OC
inactive: [1] 36% | [2] 20.1% | [3] 35.3% | [4] 21.6% | [5] -3.55% | [6] 13.7%

CC(C)=CCC1=C(O)c2ccccc2C(=O)C1=O
inactive: [1] 16.6% | [2] 5.15% | [3] 14.2% | [4] 0.4% | [5] -4.25% | [6] 13.1%

CC(C)N(C(C)C)C1C=CC(N(C(C)C)C(C)C)CC1 (stereo unspecified)
inactive: [1] 5% | [2] -15.9% | [3] 2.3% | [4] -33.6% | [5] -7.3% | [6] -0.35%

COC(=O)c1ccccc1N=Cc1ccc(N(CCC#N)S(=O)(=O)c2ccccc2)cc1
inactive: [1] -2.05% | [2] 13.3% | [3] -6.15% | [4] 18.2% | [5] 20.3% | [6] 15.9%

CCOC(=O)c1ccc(NC(=O)Oc2ccc(C=O)cc2OC)cc1
inactive: [1] 5.7% | [2] 5.3% | [3] 7.85% | [4] 11% | [5] 20.1% | [6] 7.2%

CCCCCC(=O)OC(C)COc1ccccc1 (stereo unspecified)
inactive: [1] 20.6% | [2] 22.7% | [3] 20.8% | [4] -10.8% | [5] 30.9% | [6] 28.6%

COc1ccc2c(c1)OCCN(C)OC2c1ccccc1 (stereo unspecified)
inactive: [1] -7.65% | [2] -4.6% | [3] -10.2% | [4] 0.5% | [5] 11.1% | [6] -1.5%

CSc1ccc(NC(=O)c2ccc([N+](=O)[O-])cc2)cc1
inactive: [1] -1.1% | [2] 5.6% | [3] 10.3% | [4] -13.3% | [5] 25.9% | [6] 3.05%

Cc1cccc(C)c1NC(=O)/C(=N/NC(N)=S)C(C)C(=O)c1ccc(Cl)cc1 (stereo unspecified)
inactive: [1] 12.6% | [2] 6.35% | [3] 19.6% | [4] 13.3% | [5] 4.5% | [6] 22.3%

COc1ccc(CSCc2cc(OC)c(OC)c(OC)c2)cc1
inactive: [1] -13.5% | [2] 16.8% | [3] -24.1% | [4] 0.3% | [5] 51.2% | [6] -2.15%

CC(=O)Nc1ccc(C=O)s1
inactive: [1] -0.65% | [2] 6% | [3] -15.4% | [4] -36.2% | [5] 1.65% | [6] -0.4%

O=S(Cc1ccccc1)CC(O)CO (stereo unspecified)
inactive: [1] -24.9% | [2] 5.95% | [3] 2.7% | [4] -41.2% | [5] 10.3% | [6] -0.85%

COC(=O)C1CC(=C(C)C)CCC1=O (stereo unspecified)
inactive: [1] 11.1% | [2] 2.15% | [3] 0.4% | [4] 11.2% | [5] 8.7% | [6] -1.7%

C[CH2][Sn]([CH2]C)([N](c1ccccn1)c1ccccn1)[N](c1ccccn1)c1ccccn1
inactive: [1] -1.75% | [2] -2.25% | [3] -26.2% | [4] 4.3% | [5] -0.6% | [6] -25.1%

COC(=O)C1(CC(=O)c2ccc(C)cc2)NC(=S)NC(=O)C1C#N (stereo unspecified)
inactive: [1] -4.7% | [2] -4.8% | [3] -30.1% | [4] -8.65% | [5] -34.6% | [6] -0.85%

OCC(O)COc1cccc2cccnc12 (stereo unspecified)
inactive: [1] 4.75% | [2] -15% | [3] 0.4% | [4] -26.1% | [5] 11.2% | [6] 8.3%

Reference: PubChem BioAssay (NCI)
